Consider eleven molecules from PubChem BioAssay (NCI).

Among the test systems are HCT-15 colon; HT29 colon; SNB-75 CNS; SNB-19 CNS; U251 CNS; PC-3 prostate; SK-MEL-5 melanoma; UACC-62 melanoma; LOX IMVI melanoma; SK-MEL-2 melanoma; SN12C renal; UO-31 renal; ACHN renal; CAKI-1 renal; A498 renal; CCRF-CEM leukemia; MOLT-4 leukemia; SK-MEL-28 melanoma; TK-10 renal; EKVX NSCLC.
Holding throughout (assay): NCI-60 one-dose screen, 48 h (100 = growth as untreated, 0 = no growth, -100 = all killed)
Conditions in all cases: 10 µM unless noted

About 83,000 compounds went through this panel and 20% of them were active in at least one assay; those are over-represented in the sample as a whole.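 The endpoint reported here, percent growth, reads 100 for growth as untreated, 0 for no net growth and -100 for all cells dead.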 Values without a mark were called inactive. Activity calls are given as the source filed them. Rule for the calls: active = growth percent below 10; inactive = the rest.

Regarding `CC(C)[C@H](CO)Nc1nc(Nc2ccc(C(=O)NCCNS(=O)(=O)c3cccc4c(N(C)C)cccc34)c(Cl)c2)c2ncn(C(C)C)c2n1`, the growth is 51.9% in the test with HCT-15 colon; 9.2% (active) in the test with HT29 colon; 10.6% in the test on SNB-75 CNS; 24.6% in the test on SNB-19 CNS; 1.44% (active) in the test with U251 CNS; 17% in the test on PC-3 prostate. The growth in the test on SK-MEL-5 melanoma was 12.1%; in the test with UACC-62 melanoma it was 22.2%; with LOX IMVI melanoma, -3.44% (active); in the test with SK-MEL-2 melanoma, -16.1% (active); in the test on SN12C renal, 12.1%; in the test on UO-31 renal, 77.2%. Moreover, the growth is 43.4% in the test with ACHN renal; 48.6% in the test with CAKI-1 renal; -9.15% (active) with A498 renal; -1.68% (active) in the test on CCRF-CEM leukemia; -12.1% (active) in the test with MOLT-4 leukemia.

Take `O=C(NCCCN1CCN(CCCNC(=O)C2CCCCC2)CC1)C1CCCCC1`: the growth in the test with HCT-15 colon was 97.5%; in the test with HT29 colon it was 108%; in the test with SNB-75 CNS, 88.7%; with SNB-19 CNS, 107%; with U251 CNS it was 96.9%; in the test with PC-3 prostate it was 91.3%. The growth is 98.3% with UACC-62 melanoma; 101% with LOX IMVI melanoma; 99.7% with SK-MEL-28 melanoma; 98% with SK-MEL-2 melanoma; 97.1% with SN12C renal; 85.7% with UO-31 renal. Besides, the growth is 113% with TK-10 renal; 99.5% in the test on ACHN renal; 87.2% in the test on CAKI-1 renal; 105% in the test with A498 renal; 91.9% with CCRF-CEM leukemia; 94.1% in the test with MOLT-4 leukemia.

Turning to `COc1ccc(-c2nc(-c3ccccc3)c(-c3ccccc3)n2C2CC2)cc1OC1CCCCC1`, the growth with HCT-15 colon was 41.7%; in the test on HT29 colon, 49.2%; with SNB-75 CNS it was 56.3%; in the test on SNB-19 CNS it was 83.7%; with U251 CNS it was 43.9%; in the test with PC-3 prostate it was 43.4%. For the same molecule, the growth with UACC-62 melanoma was 60.8%; in the test with LOX IMVI melanoma, 45.6%; in the test on SK-MEL-28 melanoma it was 77.7%; in the test on SK-MEL-2 melanoma, 87.3%; in the test with SN12C renal, 73.3%; with UO-31 renal, 62.9%. The growth with TK-10 renal is 92.3%; with ACHN renal it was 53.8%; in the test with CAKI-1 renal, 58.4%; with A498 renal, 63.7%; in the test with CCRF-CEM leukemia it was 30.5%; in the test with MOLT-4 leukemia, 32.7%.

As to `O=S(=O)(NCCCNc1nccc(-c2c(-c3ccccc3)nc3sccn23)n1)c1ccc(F)cc1`, the growth was 19.4% in the test on HCT-15 colon; 29% in the test with HT29 colon; 44% with SNB-75 CNS; 75.1% in the test on SNB-19 CNS; 46.4% in the test with U251 CNS; 60.6% with PC-3 prostate. Moreover, the growth in the test on SK-MEL-5 melanoma is 14.3%; in the test on UACC-62 melanoma it was 23.1%; in the test on LOX IMVI melanoma, 23.7%; in the test with SK-MEL-2 melanoma, 53.8%; with SN12C renal it was 44.1%; with UO-31 renal, 24.9%. The growth in the test on TK-10 renal was 72.7%; in the test on ACHN renal, 26.6%; in the test on CAKI-1 renal it was 33.1%; with CCRF-CEM leukemia, 31.2%; in the test on MOLT-4 leukemia, 38.4%.

In the case of `CN(C)c1ccc(C2CC(c3ccccc3)=NN2/C=C2\SC(=O)NC2=O)cc1` (stereo unspecified), the growth in the test with HCT-15 colon was 85.9%; in the test on HT29 colon it was 108%; in the test on SNB-75 CNS it was 83.6%; in the test with SNB-19 CNS, 87.6%; in the test on U251 CNS it was 103%; with PC-3 prostate, 91.3%. In addition, the growth in the test with UACC-62 melanoma was 90.7%; in the test on LOX IMVI melanoma it was 74.3%; with SK-MEL-28 melanoma, 91.1%; with SK-MEL-2 melanoma it was 113%; in the test on SN12C renal, 87.3%; in the test on UO-31 renal, 78.9%. The growth with TK-10 renal is 94.4%; in the test with ACHN renal it was 81.5%; in the test with CAKI-1 renal it was 95%; in the test on CCRF-CEM leukemia it was 113%; with MOLT-4 leukemia, 59.7%.

Consider `COc1ncc(-c2ccc3ncnc(Nc4cccc(Cl)c4)c3c2)cc1NS(=O)(=O)CCN1CCOCC1`, for which the growth with HCT-15 colon was 6.62% (active); with HT29 colon it was 10.1%; in the test with SNB-75 CNS it was -19.2% (active); in the test with SNB-19 CNS, 21.2%; with U251 CNS it was 28.3%; in the test on PC-3 prostate, 12.4%. In addition, the growth is -21.4% (active) in the test on UACC-62 melanoma; 1.29% (active) with LOX IMVI melanoma; -4.89% (active) in the test on SK-MEL-28 melanoma; -1.15% (active) in the test with SK-MEL-2 melanoma; -20.7% (active) in the test with EKVX NSCLC; 10.1% with SN12C renal. For the same molecule, the growth with UO-31 renal is -8.52% (active); in the test on TK-10 renal, -19.6% (active); with ACHN renal, 7.46% (active); with CAKI-1 renal it was 1.1% (active); in the test with A498 renal it was -35.9% (active); in the test on CCRF-CEM leukemia, 22.5%.

As to `CC(=O)n1cc([C@H]2CC[C@H](c3cn(C(C)=O)c4ccccc34)c3c2[nH]c2ccccc32)c2ccccc21`, the growth with HCT-15 colon is 58.7%; in the test with HT29 colon, 67.7%; in the test on SNB-75 CNS it was 87.4%; in the test on SNB-19 CNS, 93.2%; with U251 CNS, 82.9%; in the test with SK-MEL-5 melanoma, 80%. For the same molecule, the growth is 64.4% in the test with UACC-62 melanoma; 79.5% with LOX IMVI melanoma; 100% in the test with SK-MEL-28 melanoma; 79.6% with SK-MEL-2 melanoma; 84.7% with SN12C renal; 55.3% in the test on UO-31 renal. In addition, the growth is 92.8% in the test with TK-10 renal; 77.9% in the test with ACHN renal; 57% with CAKI-1 renal; 64.9% in the test on CCRF-CEM leukemia; 57.6% in the test with MOLT-4 leukemia.

As for `COc1cc(OC)c(C(=O)/C=C/c2cccc(C(F)(F)F)c2)c(OC)c1`, the growth is 6.82% (active) with HCT-15 colon; 3.81% (active) in the test with HT29 colon; 19.2% in the test with SNB-75 CNS; 14.2% in the test on SNB-19 CNS; 9.44% (active) with U251 CNS; 13.2% with SK-MEL-5 melanoma. The growth is -12.1% (active) with UACC-62 melanoma; -16.7% (active) in the test with LOX IMVI melanoma; 39.1% with SK-MEL-28 melanoma; -16.1% (active) in the test with SK-MEL-2 melanoma; 19.2% in the test on SN12C renal; 26.9% in the test on UO-31 renal. Moreover, the growth in the test with TK-10 renal is 15.1%; with ACHN renal it was 3.47% (active); in the test with CAKI-1 renal it was 33.8%; with CCRF-CEM leukemia, 4.41% (active); in the test on MOLT-4 leukemia it was 1.4% (active).

Regarding `CC(Cc1nnc(SCC(=O)Nc2ccc(I)cc2)n1N)c1ccccc1` (stereo unspecified), the growth in the test with HCT-15 colon was 103%; with HT29 colon it was 111%; in the test with SNB-75 CNS, 260%; with SNB-19 CNS it was 96.6%; in the test on U251 CNS, 92.7%; with SK-MEL-5 melanoma, 94.3%. Besides, the growth with UACC-62 melanoma was 66.8%; in the test with LOX IMVI melanoma, 83.7%; with SK-MEL-28 melanoma, 133%; in the test with SK-MEL-2 melanoma, 69.8%; with EKVX NSCLC, 82.5%; with SN12C renal it was 98.4%. For the same molecule, the growth in the test on UO-31 renal is 74.1%; with TK-10 renal it was 89.9%; in the test with ACHN renal it was 86.5%; with CAKI-1 renal it was 104%; in the test on A498 renal, 99.9%; with CCRF-CEM leukemia it was 54.9%. Also, the growth in the test with MOLT-4 leukemia is 93.4%.

On to `O=C(CNC1CCCCC1)Nc1ccc(-c2nc3ccccc3s2)cc1`, for which the growth with HCT-15 colon is 62.9%; in the test with HT29 colon, 62.3%; with SNB-75 CNS, 67.3%; in the test with SNB-19 CNS, 91%; in the test with U251 CNS, 65.1%; with PC-3 prostate it was 79.7%. The growth is 96.2% with UACC-62 melanoma; 73.9% in the test on LOX IMVI melanoma; 105% in the test with SK-MEL-2 melanoma; 86.7% in the test with SN12C renal; 56.5% with UO-31 renal; 103% with TK-10 renal. Moreover, the growth with ACHN renal is 99.1%; with CAKI-1 renal, 86%; in the test on CCRF-CEM leukemia it was 77.3%; with MOLT-4 leukemia, 54.1%.

On to `CCCCCC/C=C\CCCCCCCCOc1ccc(CCOP(=O)(O)OCC[N+](C)(C)C)cc1`, for which the growth was 85% in the test on HCT-15 colon; 30.2% in the test on HT29 colon; 75.3% in the test on SNB-75 CNS; 39.4% in the test with SNB-19 CNS; 14.8% in the test on PC-3 prostate; 84.9% in the test on SK-MEL-5 melanoma. The growth was 71.1% in the test on UACC-62 melanoma; 81.3% in the test with LOX IMVI melanoma; 95.5% in the test with SK-MEL-28 melanoma; 91% in the test with SK-MEL-2 melanoma; 95.3% in the test on EKVX NSCLC; 91.4% in the test with SN12C renal. In addition, the growth is 83.2% in the test with UO-31 renal; 23.5% in the test with TK-10 renal; 91.7% in the test on ACHN renal; 36.9% in the test with CAKI-1 renal; 95.6% in the test on A498 renal.
